Data as given in PubChem BioAssay (NCATS).
Inconclusive results are not listed. Active and inactive are the calls of the source. Unless noted, calls come from the whole dose curve; as a rule, active = well fitted cell-killing curve with a large enough effect; inconclusive = small, poorly fitted or top-dose-only effect; inactive = flat fitted curve, though single readings scatter.

Legend:
[1] = Cell Viability - LYMP2-025 (AID 976);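 note: series mostly up to about 92 µM; plate controls were DMSO only for no effect and tetraoctylammonium bromide control for full effect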
Outline: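 Human lymphoblastoid LYMP2-025 cells (2500/well) were pre-incubated 5 hr at 37 C, then treated with compounds for 24 hr at 37 C in complete medium. Viability was read as intracellular ATP by CellTiter-Glo luminescence; AC50 from Hill fits.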

[2] = Cell Viability - LYMP2-002 (AID 977);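 note: series mostly up to about 92 µM; compound exposure lasted 24 h at 37 °C; plate controls were DMSO only for no effect and 92 µM tetraoctylammonium bromide for full effect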
Outline: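 Cytotoxicity is scored as concentration-dependent loss of cellular ATP in a human lymphoblastoid line after 24 hr compound treatment at 37 C. AC50 is obtained by modelling concentration-response data with the Hill equation.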

[3] = Cell Viability - LYMP2-006 (AID 978); note: series mostly up to about 92 µM; % is set by controls: 0 for no effect and ±100 for the full control effect; nearly all actives have a fitted effect of over 60% in size
Outline: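 In this cytotoxicity screen, the human lymphoblastoid line grew in complete medium with test compounds for 24 hr at 37 C. Cellular ATP served as the viability signal.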

[4] = Cell Viability - LYMP2-007 (AID 979);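 note: cells exposed to compound for 24 h before reading; 0% = DMSO only and the negative end = 92 µM tetraoctylammonium bromide; nearly all actives have a fitted effect of over 60% in size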
Outline: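 Human lymphoblastoid cells (2500/well) were plated in complete medium, incubated 5 hr at 37 C, then exposed to compounds for 24 hr at 37 C. Intracellular ATP was read by CellTiter-Glo luminescence after 30 min at room temperature; AC50 from Hill fits.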

[5] = Cell Viability - LYMP2-008 (AID 980); note: % is set by controls: 0 for no effect and ±100 for the full control effect; nearly all actives have a fitted effect of over 60% in size
Outline: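 Human lymphoblastoid cells (2500/well) were plated, held 5 hr at 37 C, then exposed to compounds for 24 hr at 37 C in complete medium. Intracellular ATP was read by CellTiter-Glo luminescence; AC50 from Hill-fitted concentration-response.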

[6] = Cell Viability - LYMP2-010 (AID 981); note: % is set by controls: 0 for no effect and ±100 for the full control effect; nearly all actives have a fitted effect of over 55% in size
Outline: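 Human lymphoblastoid LYMP2-010 cells (2500/well) were preincubated 5 hr at 37 C, then exposed to compounds for 24 hr at 37 C in complete medium. Intracellular ATP was measured by CellTiter-Glo luminescence after 30 min at room temperature; AC50 from Hill-fitted concentration-response.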

[7] = Cell Viability - LYMP2-012 (AID 982);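 note: cellular ATP by luciferase luminescence where a drop means cytotoxicity; cells exposed to compound for one day before reading; 0% = DMSO only and full loss = 92 µM tetraoctylammonium bromide; nearly all actives have a fitted effect of over 55% in size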
[8] = Cell Viability - LYMP2-014 (AID 983);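 note: series mostly up to about 92 µM; plate controls were DMSO only for no effect and 92 µM tetraoctylammonium bromide for full effect; nearly all actives have a fitted effect of over 50% in size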
Outline: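 Human lymphoblastoid cells (2500/well) were pre-incubated 5 hr at 37 C, then exposed to compounds in complete medium for 24 hr at 37 C. Intracellular ATP was read by CellTiter-Glo luminescence after 30 min at room temperature; AC50 from Hill fits.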

[9] = Cell Viability - LYMP2-016 (AID 984); note: % is set by controls: 0 for no effect and ±100 for the full control effect; nearly all actives have a fitted effect of over 55% in size
Outline: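 Concentration-dependent ATP depletion measured in LYMP2-016 lymphoblastoid cells, 24 h, 37 C; luciferase-based luminescent detection; Hill-equation AC50.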

[10] = Cell Viability - LYMP2-018 (AID 985);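 note: compound exposure lasted 24 hr at 37 °C; plate controls were DMSO only for no effect and tetraoctylammonium bromide at 92 µM for full effect; nearly all actives have a fitted effect of over 50% in size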
Outline: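 Human lymphoblastoid cells (2500/well) were pre-incubated 5 hr at 37 C, then exposed to compounds for 24 hr at 37 C in complete medium. Viability was read as intracellular ATP by CellTiter-Glo luminescence; AC50 values came from Hill-equation fits.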

[11] = Cell Viability - LYMP2-020 (AID 986);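 note: series mostly up to about 92 µM; plate controls were DMSO only for no effect and tetraoctylammonium bromide at 92 µM for full effect; nearly all actives have a fitted effect of over 55% in size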
Outline: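 Human lymphoblastoid cells, 2500/well, were pre-incubated 5 hr at 37 C, then exposed to compounds for 24 hr at 37 C in complete medium. Intracellular ATP was read by CellTiter-Glo luminescence, and AC50 was derived by Hill fitting of concentration-response data.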

[12] = Cell Viability - LYMP2-022 (AID 987)
Outline: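 Human lymphoblastoid cells, 2500/well, preincubated 5 hr at 37 C, then exposed to compounds over a concentration range for 24 hr at 37 C in complete medium. Viability read as intracellular ATP by CellTiter-Glo luminescence after 30 min at room temperature; AC50 from Hill fits.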

[13] = Cell Viability - LYMP2-024 (AID 988);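 note: plate controls were DMSO only for no effect and 92 µM tetraoctylammonium bromide for full effect; nearly all actives have a fitted effect of over 60% in size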
Outline: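 Human lymphoblastoid cells (2500/well) in complete medium were preincubated 5 hr at 37 C, then exposed to compounds for 24 hr at 37 C. Intracellular ATP was read by CellTiter-Glo luminescence; AC50 from Hill-equation fits of concentration-response data.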

[14] = Cell Viability - LYMP2-026 (AID 989); note: % is set by controls: 0 for no effect and ±100 for the full control effect; nearly all actives have a fitted effect of over 50% in size
Outline: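 Human lymphoblastoid cells (2500/well) in complete medium were preincubated 5 hr at 37 C, then exposed to compounds for 24 hr at 37 C. Cellular ATP was read by CellTiter-Glo luminescence; AC50 from Hill-equation fits of concentration-response data.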

[15] = Cell Viability - LYMP1-002 - Assay at 24 hr (AID 993); note: % is set by controls: 0 for no effect and ±100 for the full control effect
Outline: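 Human lymphoblastoid LYMP1-002 cells, 2500/well in complete medium, were treated with compounds for 24 h at 37 C; intracellular ATP was read by CellTiter-Glo luminescence. AC50 values came from Hill-equation fits of qHTS concentration-response data.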

[16] = Cell Viability - LYMP1-002 - Assay at 40 hr (AID 994)
Outline: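 Human lymphoblastoid cells, 2500/well in complete medium, were preincubated 5 hr at 37 C, then exposed to compounds for 40 hr at 37 C. Intracellular ATP was read by CellTiter-Glo luminescence after 30 min at room temperature; AC50 from Hill-equation fits.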

[17] = qHTS Assay for Identification of Small Molecule Inducers of Hypoxia Response (AID 2120; active = well fitted curve in the direction sought with a large enough effect in the signal ratio, with a control signal flat, not every such curve was filed as active; the % refers to the signal ratio; note: 0% is about no effect)
Outline: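 HRE-beta-lactamase reporter in CellSensor HRE-bla ME-180 cells, 2500 cells/well in Opti-MEM with 0.5% dialyzed FBS; compounds tested as titration series, 17 h at 37 degrees C. CCF4 substrate 2.5 h at room temperature; AC50 from 460/530 nm ratio.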

[18] = molecular target: Androgen receptor (Homo sapiens) (UniProt P10275); test: qHTS assay for small molecule agonists of androgen receptor signaling (AID 588515; active = well fitted curve in the direction sought with a large enough effect in the signal ratio, with a control signal flat; the % refers to the signal ratio; note: % is set by controls: 0 for no effect and ±100 for the full control effect); conditions: AR-UAS-bla HEK293, beta-lactamase ratio, agonist 16 h; hits give high values
Outline: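 EC50 and efficacy came from Hill fits of titrations (up to 92 uM) normalized to 30 nM R1881 as 100% and DMSO as 0%. Compound exposure was 16 h at 37 C on AR-UAS-bla HEK293 cells, with a 405/460/530 nm CCF4 fluorescence read.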

Sequence of Androgen receptor (Homo sapiens) (P10275 whole entry, looked up): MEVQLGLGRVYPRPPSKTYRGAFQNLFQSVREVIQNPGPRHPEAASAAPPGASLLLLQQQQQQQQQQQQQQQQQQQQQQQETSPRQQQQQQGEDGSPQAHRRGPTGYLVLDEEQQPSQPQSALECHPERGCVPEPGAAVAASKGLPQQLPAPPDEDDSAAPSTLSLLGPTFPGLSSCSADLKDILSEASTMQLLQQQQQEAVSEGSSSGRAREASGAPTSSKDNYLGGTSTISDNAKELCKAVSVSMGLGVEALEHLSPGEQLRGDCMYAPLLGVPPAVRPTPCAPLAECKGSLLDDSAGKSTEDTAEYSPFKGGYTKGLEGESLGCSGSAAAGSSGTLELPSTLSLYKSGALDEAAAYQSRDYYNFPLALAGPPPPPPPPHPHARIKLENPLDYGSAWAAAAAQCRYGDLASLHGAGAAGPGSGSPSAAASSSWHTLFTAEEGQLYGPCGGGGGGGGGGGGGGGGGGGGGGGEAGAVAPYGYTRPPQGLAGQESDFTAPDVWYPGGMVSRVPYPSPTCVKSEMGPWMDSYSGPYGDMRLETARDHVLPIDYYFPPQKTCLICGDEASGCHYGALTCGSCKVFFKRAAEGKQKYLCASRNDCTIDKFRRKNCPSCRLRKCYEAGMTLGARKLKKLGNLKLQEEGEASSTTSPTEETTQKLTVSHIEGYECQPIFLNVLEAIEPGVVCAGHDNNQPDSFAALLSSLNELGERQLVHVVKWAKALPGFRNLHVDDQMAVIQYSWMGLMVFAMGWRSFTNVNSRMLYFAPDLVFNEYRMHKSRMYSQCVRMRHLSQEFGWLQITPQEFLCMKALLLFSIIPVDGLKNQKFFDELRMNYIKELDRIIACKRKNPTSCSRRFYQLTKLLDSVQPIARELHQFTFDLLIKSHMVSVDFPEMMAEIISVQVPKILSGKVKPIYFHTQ

CCCCOCCOCCSC#N
inactive: Potency [1] | Potency [2] | Potency [3] | Potency [4] | Potency [5] | Potency [6] | Potency [7] | Potency [8] | Potency [9] | Potency [10] | Potency [11] | Potency [12] | Potency [13] | outcome [14] | Potency [15] | Potency [16] | outcome [17]

C=Cc1ccccn1
inactive: Potency [1] | Potency [2] | Potency [3] | Potency [4] | Potency [5] | Potency [6] | Potency [7] | Potency [8] | Potency [9] | Potency [10] | Potency [11] | Potency [12] | Potency [13] | outcome [14] | Potency [15] | Potency [16] | outcome [17]

Cc1cccc2cccnc12
inactive: Potency [1] | Potency [2] | Potency [3] | Potency [4] | Potency [5] | Potency [6] | Potency [7] | Potency [8] | Potency [9] | Potency [10] | Potency [11] | Potency [12] | Potency [13] | outcome [14] | Potency [15] | Potency [16] | outcome [17]

O=[N+]([O-])c1ccc(Cl)cc1Cl
inactive: Potency [1] | Potency [2] | Potency [3] | Potency [4] | Potency [5] | Potency [6] | Potency [7] | Potency [8] | Potency [9] | Potency [10] | Potency [11] | Potency [12] | Potency [13] | outcome [14] | Potency [15] | Potency [16] | outcome [17]

CCCC=O
inactive: Potency [1] | Potency [2] | Potency [3] | Potency [4] | Potency [5] | Potency [6] | Potency [7] | Potency [8] | Potency [9] | Potency [10] | Potency [11] | Potency [12] | Potency [13] | outcome [14] | Potency [15] | Potency [16] | outcome [17]

CCNc1ccccc1
inactive: Potency [1] | Potency [2] | Potency [3] | Potency [4] | Potency [5] | Potency [6] | Potency [7] | Potency [8] | Potency [9] | Potency [10] | Potency [11] | Potency [12] | Potency [13] | outcome [14] | Potency [15] | Potency [16] | outcome [17] | activation [18] 1.96%

BrC/C=C/CBr
inactive: Potency [1] | Potency [2] | Potency [3] | Potency [4] | Potency [5] | Potency [6] | Potency [7] | Potency [8] | Potency [9] | Potency [10] | Potency [11] | Potency [12] | Potency [13] | outcome [14] | Potency [15] | Potency [16] | outcome [17]

O=C(O)CN(CC(=O)O)CC(=O)O
inactive: Potency [1] | Potency [2] | Potency [3] | Potency [4] | Potency [5] | Potency [6] | Potency [7] | Potency [8] | Potency [9] | Potency [10] | Potency [11] | Potency [12] | Potency [13] | outcome [14] | Potency [15] | Potency [16] | outcome [17]

O=C(O)c1c(Cl)cccc1Cl
inactive: Potency [1] | Potency [2] | Potency [3] | Potency [4] | Potency [5] | Potency [6] | Potency [7] | Potency [8] | Potency [9] | Potency [10] | Potency [11] | Potency [12] | Potency [13] | outcome [14] | Potency [15] | Potency [16] | outcome [17]

O=[N+]([O-])c1c(Cl)cc(Cl)cc1Cl
inactive: Potency [1] | Potency [2] | Potency [3] | Potency [4] | Potency [5] | Potency [6] | Potency [7] | Potency [8] | Potency [9] | Potency [10] | Potency [11] | Potency [12] | Potency [13] | outcome [14] | Potency [15] | Potency [16] | outcome [17]

O=Cc1ccc(Cl)cc1
inactive: Potency [1] | Potency [2] | Potency [3] | Potency [4] | Potency [5] | Potency [6] | Potency [7] | Potency [8] | Potency [9] | Potency [10] | Potency [11] | Potency [12] | Potency [13] | outcome [14] | Potency [15] | Potency [16] | outcome [17] | activation [18] -1.22%

CCCCCCCCN
inactive: Potency [1] | Potency [2] | Potency [3] | Potency [4] | Potency [5] | Potency [6] | Potency [7] | Potency [8] | Potency [9] | Potency [10] | Potency [11] | Potency [12] | Potency [13] | outcome [14] | Potency [15] | Potency [16] | outcome [17]

COc1cccc(N)c1
inactive: Potency [1] | Potency [2] | Potency [3] | Potency [4] | Potency [5] | Potency [6] | Potency [7] | Potency [8] | Potency [9] | Potency [10] | Potency [11] | Potency [12] | Potency [13] | outcome [14] | Potency [15] | Potency [16] | outcome [17]

CC(C)(O)C(=O)O
inactive: Potency [1] | Potency [2] | Potency [3] | Potency [4] | Potency [5] | Potency [6] | Potency [7] | Potency [8] | Potency [9] | Potency [10] | Potency [11] | Potency [12] | Potency [13] | outcome [14] | Potency [15] | Potency [16] | outcome [17]

CC(O)COC(C)(C)C (stereo not given)
inactive: Potency [1] | Potency [2] | Potency [3] | Potency [4] | Potency [5] | Potency [6] | Potency [7] | Potency [8] | Potency [9] | Potency [10] | Potency [11] | Potency [12] | Potency [13] | outcome [14] | Potency [15] | Potency [16] | outcome [17]

O=CNc1ccccc1
inactive: Potency [1] | Potency [2] | Potency [3] | Potency [4] | Potency [5] | Potency [6] | Potency [7] | Potency [8] | Potency [9] | Potency [10] | Potency [11] | Potency [12] | Potency [13] | outcome [14] | Potency [15] | Potency [16] | outcome [17]

Nc1nc(-c2ccccc2)cs1
inactive: Potency [1] | Potency [2] | Potency [3] | Potency [4] | Potency [5] | Potency [6] | Potency [7] | Potency [8] | Potency [9] | Potency [10] | Potency [11] | Potency [12] | Potency [13] | Potency [15] | Potency [16] | outcome [17]
